# Source: PubChem BioAssay (NCATS)
# Inconclusive results are not listed. A call without a number means that no potency is given here. A number with no mark means an inactive call. Calls of active or inactive are those of the source. The call rests on the fitted dose curve; in most records, active means well fitted cell-killing curve with a large enough effect; inconclusive means small, poorly fitted or top-dose-only effect; inactive means no such curve, though single readings can be large or run the other way.
# Assay: qHTS of pediatric cancer cell lines to identify multiple opportunities for drug repurposing: Primary screen for SJ-GBM2 cells (AID 1347091)
# Details: SJ-GBM2 viability, CellTiter-Glo luminescence, 48 h; series mostly up to 46 µM
# Excerpt: Drug repurposing or repositioning has been offered as a strategy for drug development in oncology programs. This approach has special potential for childhood cancers and other rare or orphan diseases, where the expected return on new drug development has been a disincentive to pharmaceuticals.
# In this project we exploit the poly-pharmacology of drugs to discover new indications via phenotypic screening of a panel of 19 well-characterized cell lines derived from solid tumors seen in children and adolescents. The goal is to identify approved drugs with previously unrecognized anticancer properties that has the potential to reveal new mechanisms and biological processes involved in carcinogenesis or drug resistance. We employed a titration-based paradigm (quantitative high-throughput screening or qHTS), where all compounds were tested at multiple concentrations for their effect on cell viability. Concentration-response curves (CRCs) were derived directly from the primary screen, and both potency and efficacy values were used to identify compounds with robust bioactivity profiles. We screened the NIH Chemical Genomics Center (NCGC) Pharmaceutical Collection (NPC) and Mechanism Interrogation Plate (MIPE) small molecule collections of approved and investigational compounds against these cell lines; and measured metabolically active cells after 48 hours of compound treatment as a proxy for cell viability.
# Assay Submitter: Nathalia J. Martinez, National Center for Advancing Translational Sciences, National Institutes of Health, Rockville, MD, USA; email: natalia.martinez@nih.gov
# [1] Shen, M et al. Quantitative high-throughput phenotypic screening of pediatric cancer cell lines identifies multiple opportunities for drug repurposing. Oncotarget 2017 Dec 19;9(4):4758-4772. PMID 29435139.
# The cells were obtained from University of North Carolina (UNC), Pediatric Preclinical Testing Program (PPT), and Coriell Institute (CI).
# qHTS cell viability assay:
# Cells were assayed in growth media at a density of 500-1,000 cells/well. Five microliters of cells were dispensed into 1,536-well, white, solid-bottom, TC-treated plates (Greiner Bio One) using a multidrop dispenser and incubated at 37 degrees C, 5% CO2, under a humidified atmosphere for 5 hours. Twenty-three nanoliters of compounds and controls (neutral control DMSO or positive control bortezomib at final concentration of 2.3 µM) were subsequently transferred by Kalypsys pintool. For primary screens, the MIPE collection was tested at 11-point dilutions (final concentrations range from 0.78 nM to 46 µM) and the NPC collection at 8-point dilutions (final concentrations range from 0.59 nM to 46 µM). Compounds tested in follow-up screens were assayed at 11-point dilutions. Cells were incubated for 48 hours, followed by addition of 3 uL of CellTiter-Glo (Promega). After a 15 min incubation at room temperature, samples were analyzed for luminescence intensity using a ViewLux High-throughput CCD imager equipped with clear filters.
# Potency means the concentration at half of the fitted maximal effect.
Structure (SMILES),Potency,"activity change, negative = cytotoxic"
CN(C)CCOC(c1ccc(Cl)cc1)c1ccccn1 (stereo not given),inactive,
Cc1cccc(C)c1NC(=O)CN1CCCC1,inactive,
COc1cc(N)c(Cl)cc1C(=O)NC1CCN(Cc2ccccc2)CC1,inactive,
CC(C)Nc1cccnc1N1CCN(C(=O)c2cc3cc(NS(C)(=O)=O)ccc3[nH]2)CC1,inactive,
C=C[C@H]1CN2CC[C@H]1C[C@H]2[C@H](O)c1ccnc2ccc(OC)cc12,inactive,
CC(O)Cn1cnc2c1c(=O)n(C)c(=O)n2C (stereo not given),inactive,
CN(CCCN1c2ccccc2CCc2ccccc21)CC(=O)c1ccc(Cl)cc1,inactive,
c1ccc(CC2=NCCN2)cc1,inactive,
C[C@H]1[C@H]2CC[C@H]3[C@@H]4CC=C5C[C@@H](N(C)C)CC[C@]5(C)[C@H]4CC[C@]23CN1C,inactive,
O=C1C(=O)c2ccccc2C(O)=C1C1CCC(c2ccc(Cl)cc2)CC1 (stereo not given),inactive,
CCOCCn1c(N2CCCN(C)CC2)nc2ccccc21,inactive,
Cc1cn([C@H]2C[C@H](F)[C@@H](CO)O2)c(=O)[nH]c1=O,inactive,
CCOC(=O)[C@H](CCc1ccccc1)N[C@@H](C)C(=O)N1[C@H](C(=O)O)C[C@@H]2CCC[C@@H]21,inactive,
C[C@@H](O)[C@H]1C(=O)N2C(C(=O)O)=C(S[C@@H]3CN[C@H](CNS(N)(=O)=O)C3)[C@H](C)[C@H]12,inactive,
N#CCC(=O)NN,inactive,
CC(C)NCC(O)c1ccc2ccccc2c1 (stereo not given),inactive,
NC(=O)c1ccccc1O,inactive,
CCCCC(CC)CN1CN(CC(CC)CCCC)CC(C)(N)C1 (stereo not given),inactive,
CN1CCC(OC(c2ccccc2)c2ccccc2)CC1,inactive,
c1ccc(-c2nc[nH]c2-c2ccccc2)cc1,inactive,

Structure (SMILES),Potency,"activity change, negative = cytotoxic"
CC(C)Cn1cnc2c1c(=O)n(C)c(=O)n2C,inactive,
O=C(N/N=C/c1ccc([N+](=O)[O-])o1)c1ccc(O)cc1,inactive,
NC(=O)C1(N2CCCCC2)CCN(CCCC(=O)c2ccc(F)cc2)CC1,inactive,
Cc1cc(CC(=O)O)c(C)n1-c1ccc(Cl)cc1,inactive,
CCCCCCCCCCCCCC[N+](C)(C)Cc1ccccc1,21100 nM (active),
O=S(=O)(O)c1ccc(O)cc1,inactive,
CCCCNC(=O)NS(=O)(=O)c1ccc(N)cc1,inactive,
CC(=O)Nc1ccc(OC(=O)c2ccccc2OC(C)=O)cc1,inactive,
CCN[C@@H]1C[C@H](N)[C@@H](OC2OC(CN)=CCC2N)[C@H](O)[C@H]1O[C@H]1OC[C@](C)(O)[C@H](NC)[C@H]1O (stereo not given in full),,1.88% [at 0.597 µM]
COc1cc(C)nc(-n2nc(C)cc2OC)n1,inactive,
C#C[C@]1(O)CC[C@H]2[C@@H]3[C@H](C)CC4=C(CCC(=O)C4)[C@H]3CC[C@@]21C,inactive,
C=C1c2cccc(O)c2C(O)=C2C(=O)[C@]3(O)C(O)=C(C(N)=O)C(=O)[C@@H](N(C)C)[C@@H]3[C@@H](O)[C@H]12,inactive,
OCc1ccccn1,inactive,
C=C[C@H]1CN2CC[C@H]1C[C@@H]2[C@@H](O)c1ccnc2ccc(OC)cc12,inactive,
CCC(C(=O)OCCOCCN(CC)CC)c1ccccc1 (stereo not given),inactive,
C[C@@]12C(=O)OC(=O)[C@]1(C)C1CCC2O1,2370 nM (active),
O=C(Oc1cccc2cccnc12)c1ccccc1,inactive,
COc1cc(C(=O)NCc2ccc(OCCN(C)C)cc2)cc(OC)c1OC,inactive,
CC(C)Cc1ccc(CC(=O)O)cc1,inactive,
Nc1nc(Cl)nc2c1ncn2[C@@H]1O[C@H](CO)[C@@H](O)[C@@H]1F,26.6 nM (active),
